# A selection: hits, their analogues and other compounds. The true share with any hit is near 4.6%.
# D1 ag: Allosteric Agonists of the Human D1 Dopamine Receptor: qHTS | D(1A) dopamine receptor (Homo sapiens), P21728 | HEK293 T-REx D1 cells, calcium flux, agonist mode | activation, % at 2 µM | 360,000 compounds, 1% hits; also: 0% is about no effect
# Target sequence (P21728 whole entry, looked up): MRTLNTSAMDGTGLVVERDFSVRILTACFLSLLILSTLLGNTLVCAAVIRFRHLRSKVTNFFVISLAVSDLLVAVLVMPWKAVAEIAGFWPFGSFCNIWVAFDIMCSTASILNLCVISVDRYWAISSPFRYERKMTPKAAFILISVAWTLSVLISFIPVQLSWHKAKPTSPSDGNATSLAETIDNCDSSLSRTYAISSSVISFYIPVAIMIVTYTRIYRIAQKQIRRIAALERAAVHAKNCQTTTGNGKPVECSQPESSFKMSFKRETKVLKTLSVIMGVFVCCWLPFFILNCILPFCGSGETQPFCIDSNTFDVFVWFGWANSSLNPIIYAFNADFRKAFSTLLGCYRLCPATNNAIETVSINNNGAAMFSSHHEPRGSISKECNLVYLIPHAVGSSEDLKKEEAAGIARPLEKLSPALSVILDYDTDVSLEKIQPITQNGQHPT
#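 Tetracycline-induced HEK293 TREx D1 cells, force-coupled to calcium signalling, were dye-loaded with a no-wash calcium kit. Compound was pin-added after a 10 s baseline. Fluorescence was read kinetically at 1 cycle/s for 180 s, with calcium rises flagged as agonism.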
# TRHR PAM: qHTS for Small Molecule Agonists and Allosteric Enhancers of Human TRH Receptor: Primary Screen for Enhancers; Thyrotropin-releasing hormone receptor (Homo sapiens), P34981; TRHR cells, fluo-8 calcium fluorescence, EC20 TRH enhancement; enhancement, % at 2 µM; 360,000 compounds, 0.66% hits; AID 493056, 2011; in the data active = enhancement above about 30%; also: 0% is about no effect
#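 TRHR-expressing cells loaded with fluo-8 calcium dye were read kinetically (ex 480/em 530) during compound addition, then stimulated with an EC20 of TRH (10 nM final). Enhancement of the Gq-mediated intracellular calcium response was scored.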
# TRHR agonist: qHTS for Small Molecule Agonists and Allosteric Enhancers of Human TRH Receptor: Primary Screen for Agonists | Thyrotropin-releasing hormone receptor (Homo sapiens), P34981 | TRHR cells, calcium flux fluo-8, FDSS agonist mode | activation, % at 2 µM | 360,000 compounds, 0.18% hits; also: 0% is about no effect
#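 In this calcium-flux screen, cells bearing human TRHR are dye-loaded with fluo-8, baselined for 10 cycles, then exposed to library compounds; positive kinetic calcium responses during the agonist phase mark hits, with TRH as control.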
# D1 antagonist: Antagonist of Human D 1 Dopamine Receptor: qHTS; D(1A) dopamine receptor (Homo sapiens), P21728; HEK293 TREx D1 cells, calcium flux, dopamine EC80; active compounds read low; activity change, negative = inhibition, % at 10 µM; 360,000 compounds, 3.2% hits; AID 504652, 2011; in the data active = activity change below about -30%; also: % is scaled to controls: 0 for no effect and ±100 for the full control effect
#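 Kinetic fluorescence of a calcium dye serves as the read-out. D1-expressing Hek293 Trex cells, induced overnight at 30 C, are exposed to compound for 180 s before an EC80 dopamine addition, then read 180 s further.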
# D1 potentiator: Potentiators of Human D1 Dopamine Receptor: qHTS | D(1A) dopamine receptor (Homo sapiens), P21728 | HEK293 TREx D1 cells, calcium flux, dopamine EC20 potentiation | potentiation, % at 10 µM | 360,000 compounds, 0.036% hits | AID 504651, 2011; in the data active = potentiation above about 30%; also: 0% is about no effect
# The depositor's hits bear a star; . = not tested or not shown. Rule as the data show it, unless noted: active = activation above about 30%; inactive = the rest.
SMILES,D1 ag,TRHR PAM,TRHR agonist,D1 antagonist,D1 potentiator
CN1CCC(N(C)S(=O)(=O)c2ccc(NC(=O)COc3ccc([N+](=O)[O-])cc3)cc2)CC1,34.4*,-3.3,1.9,-3.6,-8.4
COc1ccccc1-c1cc2nc(C)c(CCC(=O)NCCc3ccc(SC)cc3)c(C)n2n1,8.2,-11.3,-0.8,-47.5*,-5.7
C=CCN=C1S/C(=C\c2ccc(Cl)cc2)C(=O)N1CC=C,4.1,2.2,0.4,-22.0,-6.2
COC(=O)CC(NS(=O)(=O)c1cccs1)c1ccccc1Cl (configuration not stated),6.7,-4.4,-1.3,-9.8,-8.3
O=C1/C(=C\c2cc([N+](=O)[O-])ccc2O)SC(=S)N1Cc1ccc(Cl)cc1,196.8*,7.8,120.2*,-4.7,-6.2
CCOc1ccc(-c2cc3c(=O)n(CC(=O)Nc4c(C)cccc4C)ccn3n2)cc1,-0.8,2.6,0.6,-17.6,-1.1
c1cnc2c(C3NCCc4c3[nH]c3ccccc43)cccc2c1 (configuration not stated),41.1*,14.6,1.1,-56.9*,0.6
COc1ccc(NS(=O)(=O)c2ccc3c(c2)CCCN3C(=O)C2CCC2)cc1OC,6.9,-7.6,0.3,-42.2*,-6.8
Cc1cccc(Cn2c(C)c(C)c3cc(C(=O)NCc4ccco4)ccc32)c1,3.3,-6.6,-0.1,-13.0,-2.3
COc1cc(/C=C2\COC/C(=C\c3ccc(O)c(OC)c3)C2=O)ccc1O,12.3,2.9,1.5,-8.7,2.2
Cc1c(-c2ccc(Cl)cc2)c(=O)oc2c(CN3CCN(CCO)CC3)c(O)ccc12,-1.2,-1.8,-0.9,2.9,-3.2
Cc1ccc(C)c(N2CCN(S(=O)(=O)c3ccc4c(c3)CCN4C(=O)CCC(=O)O)CC2)c1,0.5,8.4,0.5,-34.2*,.
CN(C)C(=O)Nc1ccccc1CC[N+](=O)[O-],3.4,0.7,0.3,1.0,-0.9
COC(=O)CN1C(c2cccc(Cl)c2)=Nc2ccc(Cl)cc2C1c1ccccc1 (configuration not stated),10.9,-7.2,0.8,12.0,4.2
CCN(C(=O)COC(=O)/C=C/c1c(C)nn(-c2ccccc2)c1C)C1CCS(=O)(=O)C1 (configuration not stated),5.3,0.4,0.0,25.5,3.2
O=Cc1c(NCc2cccc(F)c2)c2ccccc2[nH]c1=O,4.0,-2.0,-0.3,-24.0,-0.7
O=C(Nc1ccc(F)c(Cl)c1)C1CCN(c2ncccn2)CC1,1.7,1.5,-1.8,1.8,-0.1
N#C/C(=C\c1ccccc1)C(=O)Nc1sc2c(c1C(N)=O)CCC2,0.1,-2.9,0.4,-14.0,2.2
Cc1cc(C)cc(N(CC(=O)NC2CCCC2)C(=O)CCC(=O)Nc2nc(C)cs2)c1,57.5*,23.0,-0.2,-19.4,-8.7
Cc1cccc(Nc2ncnc3onc(-c4cccc(Cl)c4)c23)c1C,1.7,8.8,-0.4,0.6,-0.2
O=C(COC(=O)C12CC3CC(CC(O)(C3)C1)C2)NCCc1ccc(Cl)cc1,1.1,-8.4,-0.1,-40.3*,-13.8
Cc1ccc(CNc2nc3c(S(=O)(=O)c4ccccc4)nnn3c3ccsc23)cc1,2.7,-0.9,0.7,6.7,-0.1
Cc1nc(-c2cccc(F)c2)sc1CCNC(=O)C(=O)Nc1ccc2c(c1)OCO2,8.3,6.2,0.2,0.2,-2.1
CCOc1cccc(-c2c(C(=O)N/N=C/c3cccs3)nnn2-c2nonc2N)c1,30.2*,21.7,1.3,50.6,10.1
O=S(=O)(Nc1cc(S(=O)(=O)N2CCCC2)ccc1O)c1ccc(Cl)s1,2.0,1.8,0.0,10.6,1.6
SMILES,D1 ag,TRHR PAM,TRHR agonist,D1 antagonist,D1 potentiator
CC(C)NC[C@@H](O)c1ccc(O)c(O)c1,0.2,9.6,0.4,-32.4*,5.0
Cc1ccc(Cl)cc1NC(c1ccc(F)cc1)c1nnc(-c2ccccc2)o1 (configuration not stated),-1.5,-0.9,-0.6,11.6,-1.9
COc1ccc(NC(=O)C2(c3ccc(NC(=O)c4ccc(OC)cc4)cc3)CCCC2)cc1,1.1,1.4,0.3,9.3,2.9
Cc1oc2ncn(CC(C)C)c(=O)c2c1C(=O)N1CCN(c2cccc(C(F)(F)F)c2)CC1,1.6,-6.2,-0.3,15.6,-1.9
Cc1ccc(CSCCC(=O)NCc2ccc(F)cc2Cl)cc1,2.3,-4.2,-0.3,0.2,-1.9
Cc1ccc(Nc2nnc(-c3ccc(C)c(S(=O)(=O)N4CCOCC4)c3)c3ccccc23)c(C)c1,-0.9,8.7,-1.2,-45.0*,-3.1
COc1cccc(CNC(=O)c2ccc3c(c2)nc2n3CCOC2)c1OC,0.9,26.9,0.5,0.8,1.0
CCOc1ccccc1N(CC(=O)N(C)Cc1ccccc1)S(=O)(=O)c1ccccc1,9.3,8.2,-0.3,-37.4*,-17.6
O=C1c2cccc3c(N4CCCCC4)ccc(c23)C(=O)N1c1ccc(O)cc1,359.0*,-5.6,133.5*,19.6,-2.8
CNC(=S)N(CCc1c(C)[nH]c2ccc(F)cc12)Cc1ccco1,3.6,2.3,-0.6,-28.7,-4.0
COc1cc(Cl)c(C)cc1NC(=O)c1nn(-c2ccc(C)cc2)c(=O)n(C)c1=O,2.7,2.3,0.2,-97.8*,7.9
COc1ccc(NS(=O)(=O)c2cc(Br)cc3c2N(C(=O)C2CC2)CC3)cc1OC,-0.2,49.5*,-0.5,16.1,-2.7
C=CCN1C(=O)/C(=C/c2ccc(N(C)C)cc2)S/C1=N\c1nnc(CC)s1,167.3*,6.6,52.7*,-27.0,2.5
O=C(Nc1ccc2ccccc2c1)c1ccccc1O,21.5,-16.4,4.3,-33.7*,-3.0
Cc1nc(NC(=O)c2ccccc2)sc1C1(C)CC(c2c(Cl)cccc2Cl)=NO1 (configuration not stated),3.3,-2.7,0.1,-35.5*,-7.9
CC(=O)Nc1ccc(S(=O)(=O)NNC(=O)COc2ccc(C)cc2)cc1,0.3,0.0,0.3,-33.3*,-19.4
Cc1ccc(-c2nnc(Nc3ccc(O)cc3)c3ccccc23)cc1S(=O)(=O)N1CCCCC1,-2.2,30.1*,-0.1,-17.5,0.2
O=C(O)/C=C/c1ccc2noc(-c3ccccc3)c2c1,-0.2,32.3*,0.6,5.0,-1.8
COc1cc(CNCCc2ccccc2)cc(Br)c1OCC(=O)Nc1ccccc1C,51.1*,5.1,1.3,-15.6,-2.6
Cc1ccc(NC(=O)Cn2cc(C(=O)c3ccco3)c3ccccc32)c(C)c1,7.1,-15.3,1.2,-12.1,0.0
COC(=O)c1ccccc1NC(=O)C1CCCC1,3.4,2.3,-1.1,-22.4,-2.5
CCOC(=O)c1ccc(NCc2ccc(N(C)C)cc2)cc1,5.3,4.3,-1.6,-35.4*,-11.2
